# Results filed as inconclusive are left out. A call without a number means that no potency is given here. Values without a mark were called inactive. Calls of active or inactive are those of the source. Calls follow the shape of the full dose curve.
# Biological target: D(2) dopamine receptor (Homo sapiens) (UniProt P14416)
# Assay: Dopamine D2 receptor (DRD2) small molecule agonists, cell-based qHTS assay (AID 1963594); also: nearly all actives have a fitted effect of over 35% in size
# Conditions: HEK293-DRD2 cAMP HTRF, agonist mode, 30 min; series mostly up to 92.4 µM
# Description: National Center for Advancing Translational Sciences [NCATS]
# Division of Preclinical Innovation [DPI]
# U.S. Environmental Protection Agency [EPA]
# National Institutes of Environmental Health Sciences [NIEHS]
# National Toxicology Program [NTP]
# U.S. Food and Drug Administration [FDA]
# DRD2 is the D2 subtype of the dopamine receptor, which is coupled to Gi subtype of G protein-coupled receptor. This G protein-coupled receptor inhibits adenylyl cyclase activity. The DRD2-HEK293 cell line stably expressing D2 dopamine receptor can be used for screening agonists and antagonists of interactions between D2 and its ligands. The Hek293-DRD2 cAMP assay is based on HTRF technology. It measures changes of cAMP accumulation in response to Gi coupled GPCR activation or inhibition.
# Tox21 Assay Protocol Summary:
# DRD2-Hek293 cells were dispensed at 600 cells/3uL/well in 1536-well white plates using a Multidrop Dispenser. After the assay plates were incubated at a 37 C/5% CO2 incubator for 24 h, 1 uL of Ro20-1724 at final concentration of 0.1 mM was transferred to the assay plate by a Flying Reagent Dispenser. Following Ro20-1724 addition, 23 nL of compound dissolved in DMSO, positive controls or DMSO only was added to the assay plates via Wako pintool station. The assay plates were incubated at room temperature for 10 min. Next, 1 uL of NKH477 at 200nM was added into the plates. After the assay plates were incubated at room temperature for an additional 30 min, 2.5 ul/well of cAMP-d2 and 2.5 ul/well of anti-cAMP-cryptate were added respectively into the assay plates using a Flying Reagent Dispenser. The plates were incubated at room temperature for 1 h. The fluorescence intensity in the plates was measured at 340 nm excitation and 665 & 620 nm emission by an Envision plate reader.
# Chain of D(2) dopamine receptor (Homo sapiens) (P14416 whole entry, looked up): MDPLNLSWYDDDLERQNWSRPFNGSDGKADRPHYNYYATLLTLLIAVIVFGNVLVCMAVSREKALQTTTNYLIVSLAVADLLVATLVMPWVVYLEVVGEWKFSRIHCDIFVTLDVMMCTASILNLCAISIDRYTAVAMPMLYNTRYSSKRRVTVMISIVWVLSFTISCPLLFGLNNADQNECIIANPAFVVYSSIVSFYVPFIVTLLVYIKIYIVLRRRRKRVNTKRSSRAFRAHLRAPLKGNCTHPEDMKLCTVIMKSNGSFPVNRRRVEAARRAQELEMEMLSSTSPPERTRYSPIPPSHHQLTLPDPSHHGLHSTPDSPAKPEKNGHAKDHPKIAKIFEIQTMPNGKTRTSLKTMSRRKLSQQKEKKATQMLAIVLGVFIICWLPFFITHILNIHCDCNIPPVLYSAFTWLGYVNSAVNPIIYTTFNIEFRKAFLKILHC
SMILES,Potency,activation
O=C(c1ccccc1)C(Cl)Cl,inactive,–
C=CCC1([C@H](C)CCC)C(=O)NC(=O)NC1=O,inactive,–
CC(C)(Cl)[N+](=O)[O-],inactive,–
COC(=O)C(C)N(C(=O)Cc1ccccc1)c1c(C)cccc1C (stereo not given),inactive,–
c1ccc2c(c1)OCC(C1=NCCN1)O2 (stereo not given),inactive,–
CC(CC(C#N)(c1ccccc1)c1ccccc1)N(C)C (stereo not given),inactive,–
c1ccc2c(c1)[nH]c1cnccc12,inactive,–
COP(=S)(OC)Oc1cc(Cl)c(I)cc1Cl,inactive,–
COc1cnc(OC)n2nc(NS(=O)(=O)c3c(OCC(F)F)cccc3C(F)(F)F)nc12,inactive,–
Oc1c(Cl)cccc1Cl,inactive,–
COP(N)(=S)Oc1ccccc1C(=O)OC(C)C (stereo not given),inactive,–
ClP(Cl)(Cl)(Cl)Cl,inactive,–
CNC(C)Cc1ccccc1OC (stereo not given),inactive,–
O=[N+]([O-])O.O=[N+]([O-])O.[Cd],inactive,–
CCC[CH2][Sn]([CH2]CCC)([O]C(C)=O)[O]C(C)=O,inactive,–
NC(=O)C(Cl)Cl,inactive,–
CCS(=O)(=O)CCSP(=O)(OC)OC,inactive,–
CNP(=O)(OC)Oc1ccc(C(C)(C)C)cc1Cl (stereo not given),inactive,–
CC(CCc1ccccc1)NC(C)C(O)c1ccc(O)cc1 (stereo not given),inactive,–
C[N+](C)(C)CC1CO1 (stereo not given),inactive,–

SMILES,Potency,activation
CC(=O)OC1(c2ccccc2)CCN(CCc2ccccc2)CC1,inactive,–
Cc1ccc2nc3sc(=O)sc3nc2c1,–,1.16% [at 19 µM]
Cc1cc(SCc2sc(-c3ccc(C(F)(F)F)c(F)c3)nc2C)ccc1OCC(=O)O,inactive,–
CCC(=O)C(CCN(C)C)(c1ccccc1)c1ccccc1,inactive,–
N[C@@H](Cc1ccc(Oc2cc(I)c(O)c(I)c2)c(I)c1)C(=O)O,inactive,–
BrCCCCCCBr,inactive,–
CNC(=O)Oc1ccccc1C(C)C,inactive,–
O=CC=O,inactive,–
CC1(C)C(C(=O)OC(C#N)c2cccc(Oc3ccccc3)c2)C1(C)C (stereo not given),inactive,–
CCOC(=O)C(Cl)C(C)=O (stereo not given),inactive,–
c1ccc2cc3c(cc2c1)-c1cccc2cccc-3c12,inactive,–
Fc1ccc(C2(Cn3cncn3)OC2c2ccccc2Cl)cc1 (stereo not given),inactive,–
CCOC(=O)c1ncn2c1CN(C)C(=O)c1c(I)cccc1-2,inactive,–
ClCc1ccccc1Cl,inactive,–
NNC(N)=O,inactive,–
C[C@@H]1CC2=CC(=O)CC[C@@H]2[C@H]2CC[C@@]3(C)[C@@H](CC[C@]3(C)O)[C@@H]21,inactive,–
CNC(=O)Oc1ccc(N(C)C)c(C)c1,inactive,–
O=C(N[C@H]1CN2CCC1CC2)c1cc2ccoc2cn1,inactive,–
Oc1c(I)cc(I)cc1I,inactive,–
CC(Cc1ccccc1)N(C)Cc1ccco1 (stereo not given),inactive,–

# Reference: PubChem BioAssay (Tox21)
